HCV inhibitor – qHTS Assay for Inhibitors of Hepatitis C Virus (HCV); Huh7.5.1 HCVcc-Cre infection, luciferase reporter, 44 h; Potency, µM (series often up to 41.8 µM), without a hit: at the top dose activity change, negative = inhibition, most hits filed as inhibitors; 3.4% of 340,000 active; AID 651820, 2012; also: potency is read from the fitted curve at half-maximal effect; % is scaled to controls: 0 for no effect and ±100 for the full control effect
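Reporter virus HCVcc-Cre (~0.5 moi) infects cells exposed to compound; seeding density 1,000 cells/well with 4 h settling beforehand. Luminescence, 15 sec read, taken 44 h post-infection following a 15 min RT substrate incubation.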
Pf growth 96h – Primary qHTS for delayed death inhibitors of the malarial parasite plastid, 96 hour incubation; AID 504834, 2011; 6.9% of 320,000 active; P. falciparum luciferase reporter growth, 96 h; Potency, µM (series often up to 28.7 µM), for the others: at the highest dose activity change, negative = inhibition, most hits filed as inhibitors; also: potency is read from the fitted curve at half-maximal effect; % is scaled to controls: 0 for no effect and ±100 for the full control effect
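Infected RBCs, 2% Hct / 0.05% parasitemia final; luciferase-reporter P. falciparum; cpd 96 h, 37 C, 5% CO2; luciferase detection reagent; luminescence.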
Pf growth 48h – Primary qHTS for delayed death inhibitors of the malarial parasite plastid, 48 hour incubation. 5.9% of 310,000 active. P. falciparum luciferase growth in erythrocytes, 48 h. Potency, µM (top dose mostly 28.7 µM), without a hit: at the top dose activity change, negative = inhibition, actives largely listed as inhibitors. AID 504832, 2011; also: potency is read from the fitted curve at half-maximal effect; % is scaled to controls: 0 for no effect and ±100 for the full control effect
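Firefly luciferase activity from engineered P. falciparum reports growth; inhibitors lower the luminescent signal. Cultures contained 2% hematocrit erythrocytes at 0.1% final parasitemia.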
Shiga inhibitor – A qHTS for Small Molecule Inhibitors of Shiga Toxin | Vero cells, Shiga toxin protein synthesis inhibition reporter | inhibition, % at 38.7 µM | AID 2315, 2010 | 9.2% of 290,000 active; in the data active = inhibition mostly above about 28%, no sharp cut-off; inactive = mostly below about 43%; also: 0% is about no effect
HCMV inh – qHTS Assay for inhibitors of the human cytomegalovirus (HCMV). HFF cells, HCMV-luciferase reporter, 72 h; active compounds read low. AID 1259415, 2018. activity change, negative = inhibition, % at 57.5 µM. 4.5% of 410,000 active; in the data active = activity change below about -60%; inconclusive = no clear call, values can overlap the other calls; inactive = above about -39%; also: % is scaled to controls: 0 for no effect and ±100 for the full control effect
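Two-dose cell screen: HFF monolayers treated with compounds and infected with luciferase-expressing HCMV at 1 PFU/cell, 72 h at 37C, then lysed for luciferase measurement.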
CHX counter – Cycloheximide Counterscreen for Small Molecule Inhibitors of Shiga Toxin; cell reporter, cycloheximide protein synthesis inhibition counterscreen; max response, %; 12% of 300,000 active; AID 2314, 2010; in the data active = max response mostly above about 13%, no sharp cut-off; inactive = mostly below about 14%; also: read at 38.3 µM for the half of the compounds with a filed dose; 0% is about no effect
Numbers without * were called inactive; ? = inconclusive; . = no result shown; [ ] = remark or other dose. This is a sample that favours compounds with a hit; in the whole collection about 21% have one here. Unless noted, calls follow the shape of the dose curve; as a rule, active = well fitted inhibition curve with a large enough effect; inconclusive = small, poorly fitted or top-dose-only effect, or another doubt; inactive = no such curve, though single readings can be large or run the other way.

SMILES	HCV inhibitor	Pf growth 96h	Pf growth 48h	Shiga inhibitor	HCMV inh	CHX counter
Cc1ccc(NC(=O)Nc2cccs2)c(Cl)c1	?	224%	84%	107*	57	57*
CCCC(O)(c1ccc(Cl)cc1)C(CN1CCOCC1)c1ccc(Cl)cc1 (stereo unspecified)	14%	28%	1.9µM*	-8	-21	-8
c1ccc(Cn2c(NCc3ccccn3)nc3ccccc32)cc1	6%	?	-1%	3	-21	-2
Cc1ccc(C(=O)NCC(=O)Nc2ccc(S(=O)(=O)Nc3cc(C)nc(C)n3)cc2)cc1	-2%	.	.	.	28	.
Nc1c(C(=O)NCc2ccco2)c2nc3ccccc3nc2n1Cc1ccccc1	?	?	?	3	-20	6
COc1cc(C(C)=O)ccc1OCC(=O)Nc1ccccc1N1CCCC1	-14%	10µM*	-23%	9	4	-1
COc1ccccc1C(CNC(=O)c1ccc(OCc2c(C)noc2C)cc1)N1CCCC1 (stereo unspecified)	?	10µM*	10µM*	.	-13	.
CSc1cccc(CN2CCCC(CNC(=O)c3ccc(F)cc3)C2)c1 (stereo unspecified)	-18%	?	?	-9	-15	-2
NC(=O)CC(NC(=O)c1ccc(Br)cc1)c1ccc(NC2CCCCCC2)c([N+](=O)[O-])c1 (stereo unspecified)	-6%	10%	3%	16	?	12*
CCc1ccc(N2Cc3ccccc3C2)cc1	-9%	?	-88%	99*	43	58*
COC(=O)c1c[nH]c(=O)c2ccccc12	6%	?	35%	-16	2	-1
CCCc1nn2c(=O)cc(CSCC(=O)Nc3nnc(CC)s3)nc2s1	17%	10µM*	-16%	-17	-16	3
CCOC(=O)C1=C(COC(=O)Cc2ccccc2F)NC(=O)NC1C (stereo unspecified)	25%	-1%	14%	.	-20	.
O=C(O)[C@H]1O[C@@H](Oc2ccc3ccc(=O)oc3c2)[C@H](O)[C@@H](O)[C@@H]1O	.	.	.	-1	.	-4
CCC(C)(C)NC(=O)C1CCN(S(=O)(=O)c2c(C)noc2/C=C/c2ccc(C)cc2)CC1	.	.	.	.	-3	.
O=S(=O)(NCc1ccccc1)c1ccc(S(=O)(=O)N2CCCCC2)cc1	7%	5.2µM*	15%	42	10	-3
COc1ccc(N2CC(C(=O)N3CCN(c4ccccc4OC)CC3)CC2=O)cc1 (stereo unspecified)	-4%	-12%	13%	-6	-19	-9
COc1ccc(NC(=O)Cn2cnc3sc(C)c(S(=O)(=O)N4CCN(C)CC4)c3c2=O)cc1Cl	.	.	.	.	8	.
Cn1c(C(=O)N2COCC2(C)C)cc2c(=O)n3ccccc3nc21	-2%	-13%	85%	75*	62	35*
COc1nc2ccccc2c(=O)n1-c1ccc(Cl)cc1	3%	-27%	-28%	12	-61*	-1
Fc1ccc(Cc2cn3cc(-c4ccccc4)nc3s2)cc1	.	.	.	.	10	.
CCC(CC)NC(=O)CN1CCN(S(=O)(=O)c2cccs2)CC1	-4%	70%	36%	.	-34	.
NC(=O)COc1ccccc1	-1%	11%	9%	-12	12	-2
O=C(O)c1ccc2ncsc2c1	21%	?	?	68*	37	27*
O=C(NNC(=S)NCc1ccccc1)c1ccc2c(c1)OCO2	16%	4%	25%	14	-65*	7
SMILES	HCV inhibitor	Pf growth 96h	Pf growth 48h	Shiga inhibitor	HCMV inh	CHX counter
Oc1cc(Nc2cccnc2)cc2cccnc12	.	4.1µM*	10µM*	.	-98*	.
Cc1ccc(Cl)cc1NC(=O)c1oc2ccc(S(=O)(=O)N(C)C3CCCCC3)cc2c1C	.	.	.	.	-10	.
COC(=O)C1=C(C(=O)OC)C2c3ccccc3C1c1ccccc12	16%	.	.	.	-14	.
CN1CCN(C2CCN(Cc3ccc(O)c4ncccc34)CC2)CC1	.	?	?	.	-16	.
Cc1nc(CSc2ccccc2)cc(=O)[nH]1	-8%	-18%	224%	22	-25	5
CCc1cc(CNC(=O)c2ccc3nc(Cc4ccc(OC)c(OC)c4)oc3c2)on1	4.5µM*	19%	?	22	-15	33
CCn1c2ccccc2c2cc(CN3CCN(C(=O)c4ccco4)CC3)ccc21	-13%	8.3µM*	?	-12	-4	5
CS(=O)(=O)N(CC(=O)N1CCCC1)c1cc(Cl)c(Cl)cc1Cl	-6%	9.3µM*	.	-11	83	-4
O=C(Nc1cccs1)Nc1cccnc1Cl	-23%	311%	14%	59*	3	60*
CCOC(=O)c1c(C)oc2c1C(=O)c1ccccc1C2=O	5.6µM*	-3%	0.74µM*	50*	-15	30*
COC(=O)/C(=C\c1cc(OC)c(OC)c(OC)c1)c1nc2ccccc2[nH]1	?	0%	?	37	-98*	22*
Cn1ncc(S(=O)(=O)Cc2ccccc2)c(Cl)c1=O	7%	1%	-4%	19	23	9
COC(=O)C1CCN(C(=O)Cc2ccc(Br)cc2)CC1	?	25%	15%	66*	-1	28*
Cc1ccc(-c2nnc(Nc3ccc(CC(N)=O)cc3)c3ccccc23)cc1S(N)(=O)=O	12%	39%	0%[0.00184 µM]	-6	-5	-1
COCCNC(=O)CCCN1C(=O)CCn2nc(-c3cccn3C)cc21	.	.	.	.	0	.
CCOc1ccc(N(CC(=O)Nc2ccccc2C)S(=O)(=O)c2c(C)noc2C)cc1	-26%	?	.	-13	-69*	-1
Cc1ccc(CNC(=O)c2ccc(N3CCC4(CC3)CC(c3ccccc3)=NO4)c([N+](=O)[O-])c2)cc1	?	?	?	2	15	-3
O=C(CN1C(=O)c2ccccc2C1=O)c1ccc(F)cc1	20%	96%	116%	49	40	26*
CCCc1cc(C(=O)Nc2c(C)n(C)n(-c3ccccc3)c2=O)no1	5%	9.3µM*	.	22	106	-4
O=C(Nc1cccc(F)c1)Nc1ccnn1C1CCN(C(=O)c2cscn2)CC1	24%	1%	1%	51*	16	41*
O=C(Nc1ccc(Cl)c(Cl)c1)N(Cc1c[nH]c2ccccc12)C1CCCCC1	.	.	.	.	48	.
Cc1ccc(S(=O)(=O)NCCC(=O)Nc2cc(S(=O)(=O)N(C)C)ccc2C)cc1C	-5%	2%	-16%	-6	-31	4

Bioassay records (PubChem BioAssay)
